In the library only some 6.8% were active in any assay of this set; here they are far more common.
Pf Dd2 inh: P. falciparum Dd2 growth inhibitors, primary screen, SYBR Green fluorescence, single dose replicates; 72 h; active compounds read low; activity change, % at 10 µM; actives 2.3% (n = 94,000); in the data active = activity change below about -80%
C diff growth: C. difficile growth inhibitors, primary screen, HTS | actives 0.25% (n = 86,000) | growth activity, negative = inhibition, % at 16 µg/mL (by protocol) | AID 1259249, 2017 | Clostridium difficile clinical isolate growth, OD600, 24 h; active compounds read low;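 active = mean growth activity at or below -80% and every replicate also at or below -80%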;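 also: 0% = DMSO wells and -100% = levofloxacin 16 µg/mL wells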
T cruzi growth: T. cruzi intracellular proliferation inhibitors, primary screen, cell-based, beta-gal Tulahuen parasites, NIH3T3 host, luminescence. T. cruzi beta-gal in NIH3T3, GalScreen luminescence, 90 h. inhibition, % at 8.34 µM. actives 5.9% (n = 77,000);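 active = mean inhibition above about 93%, with at least 55% of replicates each passing it, limit read from the data, passing the limit was not always enough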
* hit, by the source's call; ! = a repeat was not active.

C[C@@H]1CN([C@H](C)CO)C(=O)Cc2cc(NC(=O)C3CCCCC3)ccc2O[C@@H]1CN(C)Cc1ccc(C(=O)Nc2ccccc2N)cc1 was read as Pf Dd2 inh -74 and C diff growth 8.
Cc1noc(C)c1NC(=O)N(C)C[C@H]1Oc2ccc(NS(=O)(=O)c3ccc(Cl)cc3)cc2C(=O)N([C@@H](C)CO)C[C@H]1C was read as Pf Dd2 inh 6, C diff growth -6 and T cruzi growth -10.
For CC(C)CC#Cc1ccc([C@H]2[C@H](CO)N3CCCCN(C(=O)Nc4ccccc4)C[C@@H]23)cc1 the results were Pf Dd2 inh -47, C diff growth -98* and T cruzi growth 78.
Screening C[C@H](CO)N1C[C@H](C)[C@@H](CN(C)Cc2ccc(C(=O)Nc3ccccc3N)cc2)Oc2ccc(NC(=O)C3CCCCC3)cc2CC1=O returned Pf Dd2 inh -85*, C diff growth 4 and T cruzi growth 89.
`CN(C)Cc1cn(CC[C@H]2CC[C@@H](NC(=O)Nc3ccc4c(c3)OCO4)[C@H](CO)O2)nn1` gave Pf Dd2 inh 19 and T cruzi growth -5.
Screening Cc1ccc(-c2ccc3c(c2)O[C@H](CN(C)S(C)(=O)=O)[C@@H](C)CN([C@@H](C)CO)S3(=O)=O)cc1 returned Pf Dd2 inh -6, C diff growth -14 and T cruzi growth 21.
`COc1ccc(CN2CC3(CCN(S(=O)(=O)c4ccc(C)cc4)CC3)c3c([nH]c4cc(OC)ccc34)[C@H]2CO)cc1` gave Pf Dd2 inh -86* and C diff growth 30.
Screening CC(C)CC#Cc1ccc([C@@H]2[C@H](CO)N3CCCCN(C(=O)Nc4ccccc4)C[C@@H]23)cc1 returned Pf Dd2 inh -21, C diff growth -98* and T cruzi growth 59.
N#C[C@H]1[C@H](c2ccccc2-c2ccccc2F)[C@H](CO)N1C(=O)C1CCOCC1 was read as Pf Dd2 inh -73 and C diff growth -4.
Screening COc1ccc(CN(C)C[C@@H]2OCCCC[C@H](C)Oc3ccc(NC(=O)C4CCCCC4)cc3C(=O)N([C@@H](C)CO)C[C@H]2C)cc1 returned Pf Dd2 inh -69, C diff growth -7 and T cruzi growth 80.
For CCCC(=O)Nc1ccc2c(c1)C(=O)N(C)C[C@@H](OC)[C@@H](C)CN(S(=O)(=O)c1cn(C)cn1)[C@H](C)CO2 the results were Pf Dd2 inh 18 and T cruzi growth 9.
`CC(C)NC(=O)N1CCCCN2[C@H](C1)[C@@H](c1ccc(C#CC3CC3)cc1)[C@@H]2CO` gave Pf Dd2 inh -18, C diff growth 3 and T cruzi growth 74.
For COc1ccc(C#Cc2ccc3c(c2)[C@H]2[C@H](CCN2C(=O)c2ccncc2)[C@@H](CO)N3)cc1 the results were Pf Dd2 inh -60 and C diff growth 8.
For CN(C)CC(=O)N1[C@H](C#N)[C@H](c2ccc(C#CC3CCCC3)cc2)[C@@H]1CO the results were Pf Dd2 inh -31, C diff growth 25 and T cruzi growth 75.
Screening C[C@@H]1CCCCO[C@H](CN(C)Cc2ccc(C(F)(F)F)cc2)[C@H](C)CN([C@@H](C)CO)C(=O)c2cc(NC(=O)c3ccncc3)ccc2O1 returned Pf Dd2 inh -21, C diff growth -4 and T cruzi growth 90.
For CCCNC(=O)[C@H]1[C@H](CO)[C@H]2Cn3c(cccc3=O)[C@H]2N1CC1CC1 the results were Pf Dd2 inh 0, C diff growth 2 and T cruzi growth 43.
Screening C[C@H]1CN([C@@H](C)CO)C(=O)c2cccc(NC(=O)CCCCCC(=O)Nc3ccccc3N)c2O[C@H]1CN(C)CC1CC1 returned Pf Dd2 inh -4 and C diff growth -4.
`CCCC(=O)Nc1ccc2c(c1)OC[C@@H](C)N(Cc1cc(F)ccc1F)C[C@@H](C)[C@H](OC)CN(C)C2=O` gave Pf Dd2 inh -86*, C diff growth 3 and T cruzi growth 29.
For O=C(Nc1ccc(F)cc1)N1[C@@H]2CNC[C@H]1C2c1ccc(/C=C/c2ccccc2)cc1 (stereo partly specified) the results were Pf Dd2 inh -9 and C diff growth -101*!.
CCCC#Cc1cnc2c(c1)C(=O)N([C@H](C)CO)C[C@H](C)[C@@H](CN(C)CCC)O2 was read as Pf Dd2 inh -47, C diff growth 0 and T cruzi growth 67.
`CNC[C@@H]1OCCCC[C@H](C)Oc2ccc(NC(=O)C3CCCCC3)cc2C(=O)N([C@@H](C)CO)C[C@@H]1C` gave Pf Dd2 inh -14, C diff growth -5 and T cruzi growth -31.
For O=C(C[C@@H]1C[C@@H]2c3cc(NC(=O)Nc4ccccc4F)ccc3O[C@@H]2[C@H](CO)O1)NCc1ccncc1 the results were Pf Dd2 inh 29, C diff growth -1 and T cruzi growth 1.
For COc1ccc2c3c([nH]c2c1)[C@@H](CO)N(Cc1ccccc1)CC31CCN(S(C)(=O)=O)CC1 the results were Pf Dd2 inh -52 and C diff growth -2.
For C[C@@H]1CN([C@@H](C)CO)C(=O)Cc2cc(NC(=O)Nc3cccc4ccccc34)ccc2O[C@@H]1CN(C)CC1CC1 the results were Pf Dd2 inh -85*, C diff growth -1 and T cruzi growth 36.
`C[C@@H]1CN([C@H](C)CO)C(=O)c2cc(NC(=O)Cc3ccccc3)ccc2O[C@@H](C)CCCCO[C@H]1CN(C)Cc1ccc(Cl)c(Cl)c1` gave Pf Dd2 inh -84*, C diff growth 1 and T cruzi growth 91.
`O=C(CC1CC1)N1CC[C@H]2[C@H](CO)Nc3ccc(-c4cccc(F)c4)cc3[C@H]21` gave Pf Dd2 inh -12, C diff growth -2 and T cruzi growth 31.
Screening O=C(C[C@@H]1C[C@@H]2c3cc(NC(=O)Nc4ccc(F)cc4)ccc3O[C@@H]2[C@H](CO)O1)NC1CCCC1 returned Pf Dd2 inh -29 and T cruzi growth 3.
`C[C@@H]1CCCCO[C@H](CN(C)Cc2ccc3c(c2)OCO3)[C@H](C)CN([C@@H](C)CO)C(=O)c2cc(NC(=O)Nc3ccc4c(c3)OCO4)ccc2O1` gave Pf Dd2 inh -77 and T cruzi growth 87.
For COCC#Cc1ccc2c(c1)O[C@@H](CN(C)Cc1ccccc1)[C@@H](C)CN([C@H](C)CO)S2(=O)=O the results were Pf Dd2 inh -35, C diff growth 4 and T cruzi growth 66.
Screening COc1ccc(-c2ccc([C@@H]3[C@H]4CN(C(=O)c5ccc(F)cc5)CCCCN4[C@H]3CO)cc2)cc1 returned Pf Dd2 inh -21, C diff growth 4 and T cruzi growth 71.
Screening CC(=O)N1CC2(C1)[C@H](c1ccc(-c3ccccc3C)cc1)[C@@H](CO)N2C(C)=O returned Pf Dd2 inh 17 and C diff growth -12.
